Laboratory results taken from PubChem BioAssay AID1159580 (chemical genetic matrix, 2015).
Out of some 5,500 compounds screened, about 2,000 (36%) were called active. Another 18% or so got no clear call; they are omitted. Cut-off read from the data, not from the text of the source: active = normalized growth mostly below about 0.91 (no sharp cut-off); inconclusive = no clear call, values can overlap the other calls; inactive = mostly above about 0.92. The list shows a part of the results.

Assay: chemical genetic growth profiling, strain panel (AID 1159580);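 note: tested at 20 µM; growth read once vehicle control cultures reached saturation at 30 °C; 1 = growth at the plate median or of vehicle wells; lower values mean less growth of the strain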
Details: S. cerevisiae deletion strains, growth OD

Measured: normalized growth

C[C@@H]1OC(O[C@H]2C(O[C@H]3CC[C@@]4(C)C(CC[C@]5(C)C4CC=C4C6CC(C)(C)CC[C@]6(C(=O)O)CC[C@]45C)[C@]3(C)CO)OC[C@H](O)[C@@H]2O)[C@H](O)[C@H](O)[C@H]1O (stereo not given in full)
active: locus YAL021C, strain ccr4, hits give low values 0.0607 | locus YAL026C, strain drs2, hits give low values 0.0592 | locus YAL030W, strain snc1, hits give low values 0.0552 | locus YBL061C, strain skt5, hits give low values 0.058 | locus YBR009C, strain hhf1, hits give low values 0.061 | locus YBR021W, strain FUR4, hits give low values 0.267 | locus YBR023C, strain chs3, hits give low values 0.0603 | locus YBR171W, strain sec66, hits give low values 0.0767 | locus YBR229C, strain ROT2, hits give low values 0.32 | locus YBR231C, strain swc5, hits give low values 0.0595 | locus YBR279W, strain paf1, hits give low values 0.0577 | locus YCL011C, strain gbp2, hits give low values 0.0544 | locus YCL016C, strain dcc1, hits give low values 0.0589 | locus YCL029C, strain bik1, hits give low values 0.0636 | locus YCL061C, strain MRC1, hits give low values 0.0604 | locus YCL069W, strain vba3, hits give low values 0.0603 | locus YCR088W, strain abp1, hits give low values 0.059 | locus YDL005C, strain med2, hits give low values 0.0706 | locus YDL035C, strain GPR1, hits give low values 0.483 | locus YDL040C, strain nat1, hits give low values 0.0557 | locus YDL074C, strain BRE1, hits give low values 0.269 | locus YDL101C, strain DUN1, hits give low values 0.44 | locus YDL185W, strain tfp1, hits give low values 0.0554 | locus YDL192W, strain arf1, hits give low values 0.0745 | locus YDR001C, strain nth1, hits give low values 0.0586 | locus YDR069C, strain doa4, hits give low values 0.0606 | locus YDR101C, strain arx1, hits give low values 0.0695 | locus YDR137W, strain rgp1, hits give low values 0.0801 | locus YDR159W, strain sac3, hits give low values 0.0844 | locus YDR162C, strain NBP2, hits give low values 0.299 | locus YDR195W, strain ref2 0.105 | locus YDR297W, strain sur2, hits give low values 0.0548 | locus YDR318W, strain mcm21, hits give low values 0.0705 | locus YDR334W, strain swr1, hits give low values 0.0629 | locus YDR335W, strain msn5, hits give low values 0.0601 | locus YDR388W, hits give low values 0.0545 | locus YDR392W, strain spt3, hits give low values 0.0915 | locus YDR502C, strain sam2, hits give low values 0.0793 | locus YEL003W, strain gim4, hits give low values 0.0528 | locus YEL037C, strain rad23, hits give low values 0.0576 | locus YEL061C, strain CIN8 (second series), hits give low values 0.0604 | locus YEL061C, strain CIN8, hits give low values 0.447 | locus YER015W, strain faa2, hits give low values 0.059 | locus YER016W, strain bim1, hits give low values 0.059 | locus YER110C, hits give low values 0.0996 | locus YER111C, strain swi4, hits give low values 0.0703 | locus YER155C, strain BEM2 (second series), hits give low values 0.0853 | locus YER155C, strain BEM2, hits give low values 0.124 | locus YER167W, strain BCK2, hits give low values 0.24 | locus YFR010W, strain ubp6, hits give low values 0.0632 | locus YGL078C, strain dbp3, hits give low values 0.056 | locus YGL086W, strain mad1, hits give low values 0.0905 | locus YGL167C, strain pmr1, hits give low values 0.0718 | locus YGL173C, strain kem1, hits give low values 0.0643 | locus YGL227W, strain vid30, hits give low values 0.0617 | locus YGL240W, strain doc1, hits give low values 0.0707 | locus YGL248W, strain PDE1, hits give low values 0.422 | locus YGL253W, strain hxk2, hits give low values 0.053 | locus YGR078C, strain PAC10, hits give low values 0.325 | locus YGR135W, strain pre9, hits give low values 0.136 | locus YGR252W, strain gcn5, hits give low values 0.157 | locus YHR013C, strain ard1, hits give low values 0.114 | locus YHR027C, strain rpn1, hits give low values 0.0611 | locus YHR030C, strain SLT2, hits give low values 0.103 | locus YHR079C, strain IRE1 (second series), hits give low values 0.0576 | locus YHR094C, strain hxt1, hits give low values 0.0605 | locus YHR129C, strain ARP1, hits give low values 0.202 | locus YHR142W, strain chs7, hits give low values 0.0688 | locus YHR200W, strain rpn10, hits give low values 0.0676 | locus YIL066C, strain RNR3, hits give low values 0.457 | locus YIL073C, strain SPO22, hits give low values 0.285 | locus YIL125W, strain kgd1, hits give low values 0.0561 | locus YIR030C, strain dcg1, hits give low values 0.0652 | locus YJL092W, strain hpr5, hits give low values 0.0579 | locus YJL095W, strain BCK1 (second series), hits give low values 0.0567 | locus YJL095W, strain BCK1, hits give low values 0.143 | locus YJL115W, strain asf1, hits give low values 0.069 | locus YJL129C, strain trk1, hits give low values 0.0793 | locus YJL134W, strain LCB3, hits give low values 0.187 | locus YJL154C, strain vps35, hits give low values 0.0589 | locus YJL164C, strain tpk1, hits give low values 0.0589 | locus YJL166W, strain qcr8, hits give low values 0.0599 | locus YJL168C, strain set2, hits give low values 0.0664 | locus YJL187C, strain SWE1 (second series), hits give low values 0.48 | locus YJL187C, strain SWE1, hits give low values 0.0554 | locus YJR043C, strain POL32, hits give low values 0.42 | locus YKL009W, strain mrt4, hits give low values 0.0928 | locus YKL068W, hits give low values 0.0555 | locus YKL085W, strain MDH1 (second series), hits give low values 0.0602 | locus YKL085W, strain MDH1, hits give low values 0.0602 | locus YKL160W, strain elf1, hits give low values 0.0617 | locus YKR001C, strain vps1, hits give low values 0.0888 | locus YKR026C, strain gcn3, hits give low values 0.0618 | locus YKR091W, strain srl3, hits give low values 0.0568 | locus YLL001W, strain dnm1, hits give low values 0.0585 | locus YLL026W, hits give low values 0.0562 | locus YLL041C, strain sdh2, hits give low values 0.0555 | locus YLR027C, strain aat2, hits give low values 0.0549 | locus YLR039C, strain RIC1, hits give low values 0.135 | locus YLR058C, strain SHM2, hits give low values 0.414 | locus YLR102C, strain apc9, hits give low values 0.0668 | locus YLR221C, strain rsa3, hits give low values 0.0578 | locus YLR258W, strain gsy2, hits give low values 0.0581 | locus YLR262C, strain YPT6 (second series), hits give low values 0.0763 | locus YLR262C, strain YPT6, hits give low values 0.153 | locus YLR268W, strain sec22, hits give low values 0.0705 | locus YLR320W, strain mms22, hits give low values 0.0834 | locus YLR330W, strain CHS5, hits give low values 0.213 | locus YLR342W, strain FKS1 (second series), hits give low values 0.286 | locus YLR342W, strain FKS1, hits give low values 0.0611 | locus YLR357W, strain rsc2, hits give low values 0.11 | locus YLR370C, strain arc18, hits give low values 0.0593 | locus YLR371W, strain rom2, hits give low values 0.0622 | locus YLR384C, strain iki3, hits give low values 0.0588 | locus YLR418C, strain cdc73, hits give low values 0.114 | locus YML016C, strain PPZ1, hits give low values 0.214 | locus YML032C, strain rad52, hits give low values 0.0701 | locus YML120C, strain ndi1, hits give low values 0.0572 | locus YML124C, strain tub3, hits give low values 0.0681 | locus YMR058W, strain fet3, hits give low values 0.0577 | locus YMR078C, strain ctf18, hits give low values 0.0754 | locus YMR125W, strain sto1, hits give low values 0.0713 | locus YMR129W, hits give low values 0.0556 | locus YMR205C, strain PFK2, hits give low values 0.0864 | locus YMR223W, strain ubp8, hits give low values 0.0761 | locus YMR231W, strain pep5, hits give low values 0.0636 | locus YMR263W, strain SAP30, hits give low values 0.185 | locus YMR307W, strain GAS1, hits give low values 0.117 | locus YNL067W, strain RPL9B, hits give low values 0.471 | locus YNL071W, strain lat1, hits give low values 0.0594 | locus YNL128W, strain TEP1, hits give low values 0.401 | locus YNL209W, strain ssb2, hits give low values 0.0578 | locus YNL233W, strain BNI4, hits give low values 0.167 | locus YNL248C, strain rpa49, hits give low values 0.0674 | locus YNL250W, strain rad50, hits give low values 0.0622 | locus YNL271C, strain bni1, hits give low values 0.058 | locus YNL298W, strain CLA4, hits give low values 0.0574 | locus YNL307C, strain MCK1, hits give low values 0.0651 | locus YNL322C, strain KRE1 (second series), hits give low values 0.0635 | locus YNR049C, strain mso1, hits give low values 0.0575 | locus YNR052C, strain pop2, hits give low values 0.0612 | locus YOL147C, strain pex11, hits give low values 0.0641 | locus YOR001W, strain rrp6, hits give low values 0.0642 | locus YOR061W, strain CKA2, hits give low values 0.723 | locus YOR069W, strain VPS5, hits give low values 0.193 | locus YOR070C, strain gyp1, hits give low values 0.0577 | locus YOR080W, strain dia2, hits give low values 0.0631 | locus YOR083W, strain WHI5, hits give low values 0.0595 | locus YOR106W, strain vam3, hits give low values 0.0596 | locus YOR136W, strain idh2, hits give low values 0.0808 | locus YOR144C, strain elg1, hits give low values 0.0575 | locus YOR184W, strain ser1, hits give low values 0.0762 | locus YOR265W, strain rbl2, hits give low values 0.0556 | locus YOR270C, strain vph1, hits give low values 0.0934 | locus YOR290C, strain snf2, hits give low values 0.0761 | locus YOR316C, strain cot1, hits give low values 0.0649 | locus YPL051W, strain arl3, hits give low values 0.0588 | locus YPL078C, strain atp4, hits give low values 0.0628 | locus YPL106C, strain sse1, hits give low values 0.0896 | locus YPL240C, strain hsp82, hits give low values 0.0548 | locus YPR119W, strain clb2, hits give low values 0.0662 | locus YPR141C, strain kar3, hits give low values 0.0612 | locus YPR163C, strain tif3, hits give low values 0.0699 | locus YPR167C, strain met16, hits give low values 0.0649 | strain wtn01, hits give low values 0.0783
